Measured values published in PubChem BioAssay (EPA / NIEHS).
Active and inactive are the calls of the source. The calls were made as follows: active = hit-call score of the fitted dose curve at least 0.9, where 1 is the maximum; inactive = score below 0.9.

Each molecule was assayed on CD40, CD40 (gene 958) (assay: BSK_LPS_CD40: BioMAP Diversity Plus: LPS Assay for CD40 Biomarker Activity (AID 2283076)). Conditions: primary human HUVEC with PBMC; actives raise or lower the signal.
Experimental: BSK_LPS is a cell-based, multiplexed-readout assay that uses umbilical vein endothelium and peripheral blood mononuclear cells, a human vascular primary cell co-culture, with measurements taken at 24 hours after chemical dosing in a 96-well plate.BSK_LPS_CD40 is an assay component measured in the BSK_LPS assay. It measures CD40 antibody related to regulation of gene expression using ELISA technology.Data from the assay component BSK_LPS_CD40 was analyzed into 1 assay endpoint. This assay endpoint, BSK_LPS_CD40, was analyzed with bidirectional fitting relative to DMSO as the negative control and baseline of activity. Using a type of binding reporter, gain or loss-of-signal activity can be used to understand changes in the signaling as they relate to the gene CD40. Furthermore, this assay endpoint can be referred to as a primary readout, because this assay has produced multiple assay endpoints where this one serves a signaling function. To generalize the intended target to other relatable targets, this assay endpoint is annotated to the cytokine intended target family, where the subfamily is inflammatory factor.
The levels of cell surface (or secreted, indicated by the prefix "s") biomarker endpoints were measured by ELISA. Overt cytotoxicity to cells in confluent adherent cultures (all systems other than the BT system) was assessed by measuring total protein levels using sulforhodamine B (SRB) staining in parallel cultures at the time of biomarker measurements, indicated as SRB endpoints. For proliferation assays for adherent cell types, individual cell types are cultured at sub-confluence and relative cell numbers quantified by SRB staining at time points optimized for each system (48 h: 3C and CASM3C systems; 72 h: BT and HDF3CGF systems; 96 h: SAg system). SRB was performed by staining cells with 0.1% SRB after fixation with 10% TCA and reading wells at 560 nm.Viability and proliferation of PBMC (T cells) was quantified by Alamar Blue reduction for the SAg and BT systems. For PBMC viability (referred to as PBMC Cytotoxicity within the assay endpoint names), cells were plated (75,000/well in a 96-well plate) and then chemical samples added for 1 h before addition of activators, SEB and TSST-1 (20 ng/mL final concentration each). Cells were incubated for 90 h. Then, Alamar Blue (20 uL/well) (Invitrogen, Cat DAL1100) was added for 6 h, and the plates were read with a fluorescence microplate reader at 546/580 nm (excitation/emission). For PBMC proliferation, cells were plated and activated as above but incubated for only 16 h prior to addition of Alamar Blue. Plates were read after 6 h.
In the case of `Nc1ccn([C@@H]2O[C@H](CO)[C@@H](O)[C@@H]2O)c(=O)n1`, the outcome was “inactive”. With `O=C1CN(N=Cc2ccc([N+](=O)[O-])o2)C(=O)N1` the outcome was “inactive”. With `O=C(O)c1cccc(C[C@@H]2COc3ccc(OCc4nc5cc(F)ccc5s4)cc3[C@@H]2O)c1` the outcome was “inactive”. For `c1ccc2cc3ccccc3cc2c1`, the outcome was “inactive”. With `FC(F)=C(F)C(F)(F)C(F)(F)C(F)(F)C(F)(F)C(F)(F)C(F)(F)F` the outcome was “inactive”. With `OC(CCl)CCl` the outcome was “inactive”. `CCCCCCCC/C=C\CCCCCCCC(=O)OC[C@@H](O)[C@H]1OC[C@H](O)[C@H]1O` was tested, and the outcome was “inactive”. `O=S(=O)(O)c1ccc(N=Nc2c(O)ccc3cc(S(=O)(=O)O)ccc23)cc1` was tested, and the outcome was “inactive”. For `O=C(O)c1cccc(C(=O)O)c1`, the outcome was “inactive”. In the case of `OCCNCCO`, the outcome was “inactive”. In the case of `FC(F)(F)COC(OCC(F)(F)F)OCC(F)(F)F`, the outcome was “inactive”. `CCCOc1ccc(S(=O)(=O)N2CCN(CC)CC2)cc1-c1nc2c(CC)n(Cc3ccccn3)nc2c(=O)[nH]1` was tested, and the outcome was “inactive”. In the case of `OCc1c[nH]c2ccccc12`, the outcome was “inactive”. `S=P(N1CC1)(N1CC1)N1CC1` was tested, and the outcome was “inactive”. For `CCCc1ccccc1`, the outcome was “inactive”. For `C[C@@H](Oc1ccc(CNC(=O)c2cccnc2Oc2ccc3c(c2)OCO3)c(F)c1)C(=O)O`, the outcome was “inactive”. For `O=C(NO)C1(NS(=O)(=O)c2ccc(Oc3ccc(F)cc3)cc2)CCOCC1`, the outcome was “inactive”. With `O=c1[nH]cnc2c1ncn2[C@H]1CC[C@@H](CO)O1` the outcome was “inactive”. With `O=S(=O)(O)CCC(F)(F)C(F)(F)C(F)(F)C(F)(F)C(F)(F)C(F)(F)F` the outcome was “inactive”. With `O=C(Cl)C(F)(F)C(F)(F)C(F)(F)C(=O)Cl` the outcome was “inactive”. For `COc1cc2c(c(OC)c1OC)-c1ccc(OC)c(=O)cc1[C@@H](NC(C)=O)CC2`, the AC50 was 0.148 µM (active). With `CNC(C)=O` the outcome was “inactive”. In the case of `OCc1ccccc1`, the outcome was “inactive”. In the case of `NCC(F)(F)C(F)(F)C(F)(F)C(F)(F)F`, the outcome was “inactive”. In the case of `CCCCCOC(C)=O`, the outcome was “inactive”. `OC(O)(C(F)C(O)(O)C(F)(F)F)C(F)(F)F` was tested, and the outcome was “inactive”. With `O=C(O)c1ccc2c(c1)nc(C(=O)NC1CCN(C3CC3)CC1)n2Cc1cc(-c2ccc(Cl)s2)on1` the outcome was “inactive”. With `Cc1ncc([C@@H](CCCCCCc2ccc3c(n2)NCCC3)CC(=O)O)cn1` the outcome was “inactive”. For `CC(C)c1nnc2ccc(-c3ocnc3-c3cc(F)ccc3F)cn12`, the outcome was “inactive”. With `OC(Cn1cncn1)(Cn1cncn1)c1ccc(F)cc1F` the outcome was “inactive”. `CCCCCCCCN(C)C` was tested, and the outcome was “inactive”. In the case of `CCCCCCCCCCCCCCO`, the AC50 was 36.6 µM (active). `Cc1nccn1-c1ccc(Sc2cccc(C3(C(N)=O)CCOCC3)c2)cc1` was tested, and the outcome was “inactive”. For `NNC(=O)c1ccncc1`, the outcome was “inactive”. For `COS(C)(=O)=O`, the outcome was “inactive”. For `OCCC(F)(F)C(F)(F)C(F)(F)C(F)(F)F`, the outcome was “inactive”. In the case of `CCOc1ccc2[nH]cc(C(=O)NCc3ccccc3)c(=O)c2n1`, the outcome was “inactive”. `CCc1ccc(O)c(C(C)(C)C)c1` was tested, and the outcome was “inactive”. For `C[Si](C)(C)C(F)(F)C(F)(F)C(F)(F)F`, the outcome was “inactive”. In the case of `NC(=O)N1c2ccccc2C=Cc2ccccc21`, the outcome was “inactive”.
